# A selection: hits, their analogues and other compounds. The true share with any hit is near 4.1%.
# hcDAF12 agonist: H. contortus DAF-12 activation, primary screen; activation, % at 6.8 µM; AID 652067; HEK293 hcDAF-12 lit1-tk-luc reporter, luminescence; 0% DMSO, 100% Δ7-dafachronic acid; 370,000 tested, 1.4% active;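 active means activation above the mean of all tested compounds plus 3 SD, cut at about 5.5% in these data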;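 further: 100% = response to 3 µM Δ7-dafachronic acid high control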
# ssDAF12 agonist: activators of S. stercoralis DAF-12 nuclear receptor; activation, % at 6.8 µM; HEK293 ssDAF-12/GRIP1 lit1-tk-luc reporter, luminescence; % of 3 µM dafachronic acid response; AID 652126; 370,000 tested, 1% active;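 active means activation above the mean over all tested compounds plus 3 SD, cut at about 0.9% in these data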;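 further: 0% = DMSO-only wells and 100% = 3 µM delta7-dafachronic acid wells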
# DAX1 inh-1: DAX1 (NR0B1) inhibition, primary screen. inhibition, % at 6.8 µM. HEK293T StAR-luciferase reporter, SF-1/DAX-1 repression relief. 370,000 tested, 1.1% active;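 active means inhibition above the mean over all tested compounds plus 3 SD, cut at about 3.6% in these data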;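 further: 0% = DAX-1 cells with DMSO and 100% = cells lacking DAX-1 with DMSO; higher inhibition means more luminescence from relief of DAX-1 repression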
# hgDAF12 agonist: agonists of H. glycines DAF-12 nuclear receptor. AID 687014. HEK293 GAL4-hgDAF12 UAS-luciferase reporter, agonist luminescence; normalized to butyrate control. 370,000 tested, 1.8% active. activation, % at 6.8 µM;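 active means activation above a cutoff set at the mean of all screened compounds plus 3 SD, cut at about 10% in these data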;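 further: 0% = DMSO wells and 100% = sodium butyrate wells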
# DAX1 inh-2: NR0B1 (DAX1) inhibition. P51843. HEK293 Gal4-DAX1 luciferase reporter, luminescence. inhibition, % at 6.75 µM. 340,000 tested, 0.99% active;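 active means inhibition above the mean over all tested compounds plus 3 SD, cut at about 4.2% in these data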;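 further: 0% = DAX1-transfected cells with DMSO and 100% = empty-vector control cells with DMSO; inhibition shows as a rise in luminescence from relieved DAX1 repression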
# Target sequence (P51843 207-470 limits assumed): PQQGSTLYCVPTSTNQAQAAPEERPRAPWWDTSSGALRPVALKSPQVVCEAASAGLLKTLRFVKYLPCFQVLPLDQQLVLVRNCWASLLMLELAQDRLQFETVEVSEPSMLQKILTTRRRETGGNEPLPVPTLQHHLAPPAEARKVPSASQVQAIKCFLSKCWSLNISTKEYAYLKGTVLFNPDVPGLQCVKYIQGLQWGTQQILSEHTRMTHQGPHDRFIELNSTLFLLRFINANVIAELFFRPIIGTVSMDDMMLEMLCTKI
# The depositor's hits bear a star; . = not tested or not shown.
SMILES,hcDAF12 agonist,ssDAF12 agonist,DAX1 inh-1,hgDAF12 agonist,DAX1 inh-2
CC(=O)N1CCN(c2ccc(NC(=O)c3ccccc3)cc2)CC1,1.5,-0.6,0.5,8.3,5.8*
O=C(NC(=S)Nc1ccc(N2CCCCC2)cc1)c1ccco1,4.9,-0.2,3.3,12.8*,2.8
O=C(O)c1[nH]c2ccccc2c1-c1ccccc1,-0.8,-1.0,0.3,0.5,1.2
Cc1sc2ncnc(NC(C)C(=O)O)c2c1C (configuration not stated),-0.8,-0.5,0.5,-1.8,5.3*
Cn1c2ccccc2c(=O)c2ccc(NCCc3cccs3)cc21,4.0,0.0,4.1*,5.7,1.2
C[C@@H]1ON(C)[C@H]2C[C@H]3c4[nH]c5ccccc5c4CCN3C[C@@H]12,2.7,1.4*,0.1,-0.6,2.6
O=C(CSc1nnc(-c2ccc(Cl)cc2)n1-c1ccccc1)Nc1ccc2c(c1)OCCO2,-2.7,-1.1,0.1,0.0,.
COC(=O)[C@]12C[C@H](CC(=O)NCc3ccc(C)o3)C(=O)N(Cc3cccc4ccccc34)C1=C[C@H](COCc1ccccc1)O[C@@H]2C,-3.4,-1.4,-0.1,1.3,.
O=C1NC(=Nc2ccccc2)S/C1=C\c1ccccc1,4.9,1.0*,0.2,2.4,3.1
Cc1cc(NC(=O)c2ccc(Br)cc2)nc(C)n1,-0.4,-1.1,0.2,0.3,-1.1
CCc1ccc(CCNC(=O)OC2CC3CC2[C@H]2CCCCN2[C@H]3Cc2ccccc2)cc1 (some centres not stated),0.1,-0.9,-0.5,0.3,.
O=C(c1ccc(Oc2ccccc2)cc1)c1nc2c(n1O)CCCC2,-1.1,1.2*,0.8,1.6,0.7
O=[N+]([O-])c1ccc(-c2cn3ccccc3n2)cc1,2.4,-0.5,1.9,6.7,.
CCCCNC(=O)N1CCC(c2nc3ccc(Cl)cc3[nH]2)CC1,-0.6,-0.7,-0.7,0.5,.
CSCCC(c1nc2ccccc2[nH]1)n1c(-c2ccc3ncccc3c2)nc2ccccc21 (configuration not stated),2.1,0.0,3.4,10.8*,.
COC(=O)[C@]12C[C@H](CC(=O)NCc3cccc4ccccc34)C(=O)N(CCC3=CCCCC3)C1=C[C@H](C1CCCC1)O[C@@H]2C,1.8,-0.9,-1.4,1.7,.
COc1cc(-c2cc3nc4ccccc4n3c(N)c2C#N)cc(OC)c1OC,-2.6,-1.2,-1.8,-6.3,-2.9
CC1(C)CC(=O)C(CC(=O)NC2CCCc3ccccc32)C(=O)C1 (configuration not stated),-1.0,-1.3,0.4,-0.8,6.1*
COc1ccc2c(CC(=O)OCC(=O)N3CCc4ccccc43)coc2c1,0.4,-0.9,0.3,0.6,-1.7
Cc1ccc(Cl)cc1N1C(=O)CC(Sc2ncccn2)C1=O (configuration not stated),-0.9,-0.1,-0.2,-2.0,4.7*
Cc1cc(Cl)ccc1NC(=O)/N=C1/NC(=O)CS1,0.7,1.1*,0.6,-1.1,.
CCn1c2ccccc2c2cc(NC(=O)COC(=O)c3cc(Cl)cc(Cl)c3)ccc21,-2.3,-1.7,-0.7,2.7,.
CCOc1ccc2nc(SCc3ccccc3C#N)sc2c1,0.8,-1.1,1.2,10.6*,2.6
O=C(NCCc1ccccc1)c1cnc2sccn2c1=O,2.7,-0.3,3.5,10.7*,1.7
C=CCN=C1NC(c2ccc(F)cc2)C(C(=O)OC)=C(C)N1C (configuration not stated),0.0,-0.8,-0.9,0.1,.
SMILES,hcDAF12 agonist,ssDAF12 agonist,DAX1 inh-1,hgDAF12 agonist,DAX1 inh-2
O=C(Nc1ccc(F)cc1)Nc1c(-c2ccc(F)cc2)nc2ncccn12,1.0,1.8*,-0.3,0.8,.
COc1ccccc1C(=O)N1CCN(C(=O)[C@@H](Cc2ccccc2)NC(=O)[C@H]2O[C@@H](n3ccc(=O)[nH]c3=O)[C@H](O)[C@@H]2O)CC1,-1.0,-1.1,-0.3,-1.2,.
O=C(NCCc1c[nH]c2ccccc12)c1cccc(S(=O)(=O)Nc2ccccc2Cl)c1,6.0*,1.1*,-0.5,-4.9,0.3
O=P(O)(O)c1ccccc1OCCOCCOCCOCCOc1ccccc1P(=O)(O)O,4.5,0.2,2.6,6.8,4.4*
O=C(NCc1ccccc1)[C@H]1CCCN1C(=O)[C@H]1CCCN1C(=O)c1ccc(F)cc1,-1.0,-1.0,-0.1,1.7,.
Cc1ccc(S(=O)(=O)N2OC(c3ccccc3)C[C@H]2CC=C(c2ccccc2)c2ccccc2)cc1 (some centres not stated),-1.3,-1.4,.,-1.2,.
CN1OC[C@@H]2CN[C@H](c3ccc(N4CCCCC4)cc3)C[C@@H]21,-1.9,-0.9,-0.7,-3.9,.
CCn1ccc(C(=O)Nc2ccc(N(C)C(C)=O)cc2)n1,-0.2,-0.8,-0.1,1.2,3.1
COc1ccc(CCn2cnn3c(=O)c4ccccc4nc3c2=O)cc1OC,-0.9,-1.4,-0.4,2.4,.
O=C(c1ccccc1)c1cnc(-c2ccc(Cl)cc2)s1,1.5,-0.1,2.4,12.3*,5.0*
COCCC(=O)N1CCC(Oc2ccc(C(=O)NCCSC)cc2)CC1,0.3,-1.2,-0.1,-0.3,6.9*
Cc1ccc(N=Nc2ccc3ccccc3c2O)cc1,5.4,-0.6,0.2,-2.3,3.6
CCN(CC)C(=O)[C@H]1C[C@@H]2[C@H](C[C@@H](c3ccccc3)[C@H]1C)N(c1ccc(F)cc1)C(=O)N2CCCOc1ccccc1,-1.0,-1.4,-1.3,-2.9,.
Cc1cccc(C)c1NC(=O)[C@H]1CC(=O)O[C@@H]1c1ccccc1,-0.3,-1.1,-0.9,-1.1,.
Cc1nc2c(ncn2-c2ccccc2)c(=O)n1NC(=O)CN1CCCCC1,0.2,-2.4,0.0,2.6,4.5*
O=C1c2ccccc2NC(c2cccs2)N1O (configuration not stated),0.7,-0.6,3.7*,0.5,5.7*
CCN=c1scc(-c2ccccc2)n1/N=C/c1ccccn1,.,.,.,.,-3.9
Cc1cccc(N2CCN(c3nnc(C(F)(F)F)s3)CC2)c1,-2.6,-2.1,-0.2,1.8,0.5
CCc1ccccc1NC(=O)CSc1n[nH]c(C)c1[N+](=O)[O-],-2.3,-1.4,0.2,-1.7,5.3*
Cc1cc(CNC(=O)c2ccc3nc(Cc4ccccc4F)oc3c2)nn1C,2.3,-0.7,2.4,11.5*,2.0
Cc1cccc(NC(=O)CSc2nnc(-c3ccncc3)n2C)c1,-0.8,-1.5,0.1,12.2*,0.1
COc1ccc(-c2cc3nc4n(c(=O)c3s2)CCCCC4)cc1,5.1,0.1,2.9,9.6,7.8*
CCOc1ccc(OCC(=O)Nc2ccc(OC)cc2[N+](=O)[O-])cc1,0.5,-1.6,-0.5,1.3,-0.8
COc1cccc(N2C(C(C)=O)=NN(c3ccccc3)C2c2ccc(N3CCOCC3)cc2)c1 (configuration not stated),1.4,0.6,1.2,10.9*,1.3
O=C(/C=C/c1ccco1)Nc1cc(Cl)ccc1C(=O)O,-1.2,-1.0,-0.3,1.4,-0.8

# Screening results from PubChem BioAssay.
